These results are taken from PMC7819943, “Rice protein-binding microarrays: a tool to detect cis-acting elements near promoter regions in rice”.

Over roughly 68,000 sequences, “fluorescence intensity (a.u.)” has its median near 9,100; the highest 2% begin near 16,000. The entries come from a sample that favours the highest values as a whole.

Sequence of OsWRKY34 (Q0JBA9 entry or part of it): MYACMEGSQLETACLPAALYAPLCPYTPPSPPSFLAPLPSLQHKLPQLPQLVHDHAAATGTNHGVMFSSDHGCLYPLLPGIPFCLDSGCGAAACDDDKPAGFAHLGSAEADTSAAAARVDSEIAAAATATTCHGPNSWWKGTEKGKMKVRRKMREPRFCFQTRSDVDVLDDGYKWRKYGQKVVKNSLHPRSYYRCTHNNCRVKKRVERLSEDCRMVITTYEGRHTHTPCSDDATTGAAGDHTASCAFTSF

This assay addresses OsWRKY34 (Oryza sativa, UniProt Q0JBA9 1-250). Kind of assay: protein-binding microarray (RPBM); PBS, 2% BSA, 51.3 ng/ul salmon testes DNA, 50 uM zinc acetate, 200 nM TF, 25 C, 1 h; high values mean tight binding. The note with it: protein: recombinant; tags: N-terminal polyhistidine and DsRed monomer fusion (pET32a); label: CyDye5-dUTP incorporated in the synthesized complementary strand; 3' TTTTT single-stranded linker to array surface; dsDNA, one strand shown. The method in brief:
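The binding signal is fluorescence intensity per array feature (arbitrary units). Readings came from an Axon 4000B scanner after a washed, 2% BSA-blocked, double-stranded custom Agilent array had been incubated for 1 h at 25 °C with 200 nM protein and 50 µM zinc acetate. The protein was a Ni–NTA-purified transcription factor fused N-terminally to polyhistidine and DsRed, expressed in E. coli BL21-CodonPlus.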
Regarding “GTACTCCCTCTGACCCTAAATATTTGACGTCGTTGACTTTCGGAGTCACCTAGTGCAG”, the binding signal is 16300 fluorescence intensity (a.u.). In the case of “TAAAGCTTTATATAGCTGGCCCGCTGACTTTTTTATATATCGGAGTCACCTAGTGCAG”, the binding signal was 9020 fluorescence intensity (a.u.). The figure for “ACAACACGCCGCCTCGCCTGCCCATCCCGTCCAACCCACGCGGAGTCACCTAGTGCAG” is 9200 fluorescence intensity (a.u.); for “ATTAGGGATAACCGTCACTGTTTGTTGCTGTTTTTATGTTCGGAGTCACCTAGTGCAG” it is 9960 fluorescence intensity (a.u.); for “TTCTTGGCCCGCTAACTCATGATGGTTTTATCCAGATCGTCGGAGTCACCTAGTGCAG” it is 9880 fluorescence intensity (a.u.). In the case of “TCCCAACCCACCGTTCCATTCTCTCGAGCTCACCCCGTCACGGAGTCACCTAGTGCAG”, the binding signal is 10500 fluorescence intensity (a.u.). For “CTCCCTCCGTTTCGAAATGTTTGACGCCGTTGACTTTTTACGGAGTCACCTAGTGCAG”, the binding signal is 15900 fluorescence intensity (a.u.). In the case of “GGTACTCTCTTCGTTTTTAGTATACGACGCCGTTGACTTTCGGAGTCACCTAGTGCAG” it was 16000 fluorescence intensity (a.u.); in that of “CTATATATAAACGAGCACATCTCGTCGTCCCTCGCCATTCCGGAGTCACCTAGTGCAG”, 10400 fluorescence intensity (a.u.). The figure for “TGTTGTTTTTTATGTGTGAACCTCTTTGATCTCAATGCAACGGAGTCACCTAGTGCAG” is 8510 fluorescence intensity (a.u.).

As for “CACTTCTATTGGTTCTTTGTCTGGGAGTAGCAGCATAAGTCGGAGTCACCTAGTGCAG”, the binding signal was 8540 fluorescence intensity (a.u.). Take “AAATATCAACCACATGCTCCTACTTCTATGGAAATTGATTCGGAGTCACCTAGTGCAG”: the binding signal is 10400 fluorescence intensity (a.u.).

Consider “TTTAGTATATAAAAGATTATAGGGGAGGTTCATTACTTTCCGGAGTCACCTAGTGCAG”, for which the binding signal was 8410 fluorescence intensity (a.u.).

In the case of “CCGCATCCTTCTTGGACTTCTGTTTTGTTGTTGGCCATGGCGGAGTCACCTAGTGCAG”, the binding signal was 11100 fluorescence intensity (a.u.). Take “GCGCGCGTCCCGTCACGTCTTTTCTCCTCGCCTATATGCCCGGAGTCACCTAGTGCAG”: the binding signal was 9050 fluorescence intensity (a.u.). As for “TTCATAGCCGCCGCATCTCCTTCTCTTCGACTTTTCTCCTCGGAGTCACCTAGTGCAG”, the binding signal is 9080 fluorescence intensity (a.u.). The figure for “TCCCACCCGCTGCCACCAAAACCCTCCCCGCGCCCGGTCCCGGAGTCACCTAGTGCAG” is 10500 fluorescence intensity (a.u.); for “TCCACATCATCCGACCAACTCTACCAGCCATTCCACCCGCCGGAGTCACCTAGTGCAG” it is 9160 fluorescence intensity (a.u.); for “TGTATGATGCCTTTAACTTTTTAACCAACGTTTAATGTTTCGGAGTCACCTAGTGCAG” it is 9010 fluorescence intensity (a.u.).

Consider “AGATTGGGTTTGGGTGGTGTGAGGATTGATTTGTTTTTTTCGGAGTCACCTAGTGCAG”, for which the binding signal is 17800 fluorescence intensity (a.u.). The figure for “ACGGTTGTGTATTTCATAGTAGGGTGTAAATGTACGCTGACGGAGTCACCTAGTGCAG” is 8030 fluorescence intensity (a.u.); for “TAAGATGTTTTGACTTTGGTCAAAGTCAAACTACTTTGAGCGGAGTCACCTAGTGCAG” it is 13200 fluorescence intensity (a.u.). Take “ATTATATGTCATTTGACTTTTCTCTTAGCTAAAGTTCTTTCGGAGTCACCTAGTGCAG”: the binding signal was 9800 fluorescence intensity (a.u.).

Turning to “TTGCAGTATCCCGGTTGCCCACCTTTCATGGTCCATCACCCGGAGTCACCTAGTGCAG”, the binding signal is 8490 fluorescence intensity (a.u.). The figure for “CGCCGTTGACTTTTTCTCACATGTTTGACCATTCGTCTTACGGAGTCACCTAGTGCAG” is 42500 ± 475 fluorescence intensity (a.u.).

For “ATACCTCTTGTGTATTAATTAAACATTAGTGTTTCTGTTCCGGAGTCACCTAGTGCAG”, the binding signal was 48000 fluorescence intensity (a.u.). The figure for “AAACTGTTCTCCTCCACTTGCCTATCTTATCCTCTCTTATCGGAGTCACCTAGTGCAG” is 8930 fluorescence intensity (a.u.); for “CATGTGTTTACTGGGGTGGTTGTTGTAACAAAATTGAGTACGGAGTCACCTAGTGCAG” it is 9360 fluorescence intensity (a.u.); for “GAGTAGGATGGGGTTTGATTTTGGGGTTCGTGGGGTCGAGCGGAGTCACCTAGTGCAG” it is 17100 fluorescence intensity (a.u.). The figure for “GTTTATAAACTTAGTCAAACTTGAAACAGTTTGACTTTGACGGAGTCACCTAGTGCAG” is 12400 fluorescence intensity (a.u.); for “CTGCCTCGCTGCCGCCTGCCGTCTCCCCGGGCCCATCTTTCGGAGTCACCTAGTGCAG” it is 8210 fluorescence intensity (a.u.); for “GAGGGGAGGGAGAGGTCGGAGATGGTTACCGGTGGGGAAGCGGAGTCACCTAGTGCAG” it is 12300 fluorescence intensity (a.u.). The figure for “CATAGTCGTCTTCCTCGATCAATCCGCTCCGCTCCGTCTTCGGAGTCACCTAGTGCAG” is 8440 fluorescence intensity (a.u.). In the case of “GGAGGAGGAGGAGGGAGAGGGTGGTGTAGTGGGAGCGGCCCGGAGTCACCTAGTGCAG”, the binding signal was 8170 fluorescence intensity (a.u.).

Turning to “TACCGCCTGAAATCCAACATTATTATGCACTGTAATTTACCGGAGTCACCTAGTGCAG”, the binding signal is 8170 fluorescence intensity (a.u.). As to “AGTTTTAAGGAGGGAGTTGATGGTGGGATTGGTCATGGGACGGAGTCACCTAGTGCAG”, the binding signal was 8620 fluorescence intensity (a.u.). In the case of “AGTAAAGTCCATCACCGGTCCCTAAACTTGTACCGCTATGCGGAGTCACCTAGTGCAG” it was 8810 fluorescence intensity (a.u.). In the case of “TTTTCTCACCACTCTCTCTTTCGTGTTCTCTCTCTCTTGTCGGAGTCACCTAGTGCAG” it was 12500 fluorescence intensity (a.u.). In the case of “CGTATCTGCTCTGTTTTTCATCTCCTGTCATTTGTCTAAACGGAGTCACCTAGTGCAG” it was 18500 fluorescence intensity (a.u.); in that of “TATTTTTGACTTTGGTCAAAGTCAAACTGTTTTAAGTTTGCGGAGTCACCTAGTGCAG”, 17900 fluorescence intensity (a.u.); in that of “GAGTTGGGTTGGAGTGGTTTGGATCGCTGCTTCACTAGGGCGGAGTCACCTAGTGCAG”, 27400 fluorescence intensity (a.u.).

As to “AATATTCGACGCCGTTCACTTTTTTAAATATGTTTGACCACGGAGTCACCTAGTGCAG”, the binding signal was 9820 fluorescence intensity (a.u.).
